Screens from PubChem BioAssay.
Most compounds without a hit are left out; they make up all but 2.2% or so of the library.
ANO1 activ: mouse TMEM16A channel activation, primary screen | Q8BHY3 | HEK293 TMEM16A/YFP-H148Q/I152L, iodide quench fluorescence; active compounds read low | B-score at 10 µM | AID 623877 | hit rate 0.3% among 340,000;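 active = fluorescence-ratio B-score plate-corrected deviation score at least 3 library SD below zero, with starting fluorescence score within 5 deviations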;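 note: channel opened by trigger with iodide after compound preincubation; score built on the fluorescence ratio of max minus min over baseline; more negative score means more quench and so TMEM16A activation or potentiation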
TLR4-MyD88 BLA: blocks binding of human TLR4 to MyD88; AID 861; O00206+Q99836; hit rate 0.18% among 200,000; HeLa CL3-4 TLR4/MyD88 BLA complementation, FRET ratio; inhibition, % at 8.4 µM; in the data active = inhibition above about 25%
TLR9-MyD88 inh: TLR9-MyD88 interaction inhibition. Q9NR96+Q99836. CHO BLA complementation TLR9-MyD88, CCF4 FRET ratio. inhibition, % at 4.98 µM. hit rate 0.21% among 340,000;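 active = inhibition above the mean over all tested compounds plus 3 SD, cut at about 21% in these data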
GRK2 aptamer HTS: human GRK2 inhibition via aptamer displacement; P25098; hit rate 0.59% among 330,000; inhibition of aptamer binding, % at 10 µM; bead flow cytometry, FAM-aptamer displacement from GRK2;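 active = inhibition of aptamer binding above 40%, roughly 3 SD of noise, on plates passing a quality check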;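 note: median bead fluorescence of bound FAM aptamer so fluorescent compounds give negative values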
Target sequence (P25098 whole entry, looked up): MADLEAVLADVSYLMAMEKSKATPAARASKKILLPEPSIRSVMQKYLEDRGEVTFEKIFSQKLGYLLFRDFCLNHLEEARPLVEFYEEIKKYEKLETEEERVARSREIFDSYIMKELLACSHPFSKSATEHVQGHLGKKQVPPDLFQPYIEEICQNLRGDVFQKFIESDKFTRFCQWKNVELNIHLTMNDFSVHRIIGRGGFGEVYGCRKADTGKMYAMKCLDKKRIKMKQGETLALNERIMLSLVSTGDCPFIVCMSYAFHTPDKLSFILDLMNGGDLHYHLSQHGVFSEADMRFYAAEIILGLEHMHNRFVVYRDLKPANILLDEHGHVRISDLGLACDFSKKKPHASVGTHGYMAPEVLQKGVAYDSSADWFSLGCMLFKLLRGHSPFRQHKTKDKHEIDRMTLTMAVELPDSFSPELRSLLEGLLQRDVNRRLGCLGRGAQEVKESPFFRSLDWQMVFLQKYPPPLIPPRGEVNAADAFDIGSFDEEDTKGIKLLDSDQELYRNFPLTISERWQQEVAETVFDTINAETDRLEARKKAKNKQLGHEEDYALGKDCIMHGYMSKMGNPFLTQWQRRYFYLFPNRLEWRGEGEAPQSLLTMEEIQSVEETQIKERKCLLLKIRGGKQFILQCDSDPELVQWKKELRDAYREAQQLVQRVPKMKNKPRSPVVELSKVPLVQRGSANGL
NOD2-RIPK2 inh: blocks binding of human NOD2 to RIPK2; CHO BLA complementation NOD2-RIPK2, CCF4 ratio; inhibition, % at 4.98 µM; hit rate 0.38% among 360,000; in the data active = inhibition above about 21%
TMEM16A inh: blocks the mouse calcium-activated chloride channel TMEM16A | AID 588511 | hit rate 1.2% among 310,000 | Q8BHY3 | normalized B-score (activity score, 25-100; higher = stronger inhibition) at 10 µM | HEK293 TMEM16A/YFP iodide influx fluorescence, ionomycin;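 active = ratio plate-corrected score three or more library SD toward inhibition, starting fluorescence score within five deviations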;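 note: score derived from kinetic fluorescence span divided by baseline fluorescence per well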
TMEM16A reconf: reconfirmed blocker of mouse TMEM16A calcium-activated chloride channel. HEK293 TMEM16A/YFP-H148Q, iodide quench fluorescence; ionomycin added to raise cell calcium. inhibition, % at 10 µM. hit rate 39% among 2,300. AID 652189. shares compounds with TMEM16A inh;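 active = mean duplicate percent inhibition, scaled so buffer wells are 0 and the reference blocker 100, over three buffer SD above buffer mean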
TMEM16A Ca cntr: counter-screen for TMEM16A inhibitors: effect on calcium mobilization; calcium response (% of ionomycin), % at 10 µM; shares compounds with TMEM16A inh; TMEM16A/YFP HEK293, Fluo4 calcium mobilization; hit rate 2% among 2,300;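 active = duplicate-averaged calcium signal over 20% of the ionomycin maximum, relative to buffer baseline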;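 note: each well's signal is peak minus trough fluorescence divided by its pre-addition baseline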
YFP-HEK293 quench: parental YFP-HEK293 iodide quench counter-screen activity. shares compounds with TMEM16A inh. ionomycin. YFP ratio F(max-min)/F0 at 10 µM. 2,300 tested, under 10 active. AID 652233;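 active = yellow fluorescent protein signal ratio exceeding the buffer control mean by over 5 SD of those controls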;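 note: ratio is mean of duplicate wells from kinetic YFP trace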
ClC-1 inh: selectivity of TMEM16A inhibitors: inhibition of rat ClC-1 chloride channel. ratio percent, % at 10 µM. CHO ClC-1-YFP, iodide influx fluorescence quench; iodide control reads 0, buffer control 100. 2,300 tested, under 10 active. AID 652236. shares compounds with TMEM16A inh;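 active = duplicate-mean ratio percent above the mean of iodide-only control wells, which defines zero, plus 5 of their SD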;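 note: higher percent means stronger block of ClC-1 iodide influx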
NOD2-RIPK2 conf: confirmation of human NOD2-RIPK2 interaction inhibitors. shares compounds with NOD2-RIPK2 inh. CHO cells, NOD2-RIPK2 BLA complementation, CCF4 FRET. inhibition, % at 4.98 µM. hit rate 70% among 1,200;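 active = mean inhibition across replicates above a set limit taken from the earlier primary screen, cut at about 21% in these data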
BLA counter: counter-screen for NOD2-RIPK2 interaction inhibitors: BLA reporter; shares compounds with NOD2-RIPK2 inh; CHO BLA reporter, CCF4 FRET ratio, counterscreen; inhibition, % at 4.98 µM; hit rate 57% among 1,200; AID 624371;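 active = mean inhibition above the low-control mean inhibition plus three low-control SD, cut at about 11% in these data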
A number is an active result; - = inactive; . = no result shown.

SMILES	ANO1 activ	TLR4-MyD88 BLA	TLR9-MyD88 inh	GRK2 aptamer HTS	NOD2-RIPK2 inh	TMEM16A inh	NOD2-RIPK2 conf	BLA counter	others
O=P1(NCCCl)OCCC(OO)N1CCCl (stereo not given)	.	.	.	.	-	.	.	.
CN1C(=O)NC(=O)/C(=C\C=C\c2ccccc2[N+](=O)[O-])C1=O	.	-	.	-	.	25	.	.
COC(=O)C1=C(C(=O)OC)SC2(S1)C(C(=O)OC)=C(C(=O)OC)Sc1c2ssc1=O	-	.	-	.	75.1	.	75.5	-
CCOC(=O)[C@]12Cc3cc(Cl)ccc3[C@H]1N(Cc1ccccc1)C(=O)c1ccccc12	-	.	-	.	-	.	.	.
COc1cc2c(cc1/C=C/[N+](=O)[O-])OCO2	-	-	-	.	40.1	.	64.6	-
O=C1NC(=O)N(CCc2ccc(F)cc2)C(=O)/C1=C\C=C\c1ccccc1	-	-	-	.	-	.	.	.
CCCNC(=O)c1c(N)n(Cc2ccco2)c2nc3ccccc3nc12	.	-	.	-	.	-	.	.	TMEM16A reconf=-;TMEM16A Ca cntr=-;YFP-HEK293 quench=-;ClC-1 inh=-
CCOC(=O)[C@]12Cc3cc(Cl)ccc3[C@H]1N(C1CCCCC1)C(=O)c1cc(OC)ccc12	.	.	.	.	69.9	.	66.2	-
CC(C)CNC(=O)c1c(N)n(Cc2ccco2)c2nc3ccccc3nc12	-	-	-	-	-	-	.	.	TMEM16A reconf=18.0%;TMEM16A Ca cntr=-;YFP-HEK293 quench=-;ClC-1 inh=-
CCOC(=O)[C@]12Cc3ccc(C)cc3[C@H]1N(C1CCCCC1)C(=O)c1ccccc12	.	.	.	.	52.4	.	54.0	-
CC(C)(C)n1nnnc1C(c1ccccc1)N1CCC2(CC1)C(=O)NCN2c1ccccc1 (stereo not given)	.	.	.	.	-	.	.	.
O=c1c2ccccc2nc(/C=C/c2ccccc2O)n1-c1ccccc1O	-	.	-	-	-	-	.	.
Cc1ccc(-n2c(C)cc(/C=C3/C(=O)NC(=O)N(Cc4ccco4)C3=O)c2C)cc1	-	-	-	-	-	-	.	.
CCOC(=O)[C@]12Cc3cc(C)ccc3[C@H]1N(C1CCCCC1)C(=O)c1ccccc12	.	.	.	.	56.4	.	66.3	-
CCC1CN2CCc3cc(OC)c(OC)cc3C2CC1CC1NCCc2c1[nH]c1ccc(O)cc21 (stereo not given)	-	.	-	.	29.5	.	27.3	-
CCOC(=O)c1c(/N=C/c2c(O)n(-c3ccc(F)cc3)c(=S)[nH]c2=O)sc2c1CCCC2	-	-	-	-	-	-	.	.
O=C(O)c1ccc(-[n+]2c(-c3ccccc3)cc(-c3ccccc3)cc2-c2ccccc2)cc1	-	.	-	-	-	-	.	.
COC(=O)C1(F)C(=O)NC(=O)NC1O (stereo not given)	.	.	.	.	-	.	.	.
COCCCNC(=O)c1c(N)n(Cc2ccco2)c2nc3ccccc3nc12	-	.	.	-	-	-	.	.
Cc1cc(/C=C2\C(=O)NC(=O)N(Cc3ccco3)C2=O)c(C)n1-c1ccc(C(=O)O)cc1	-	.	-	-	-	-	.	.
CCOC(=O)[C@]12Cc3cc(OC)ccc3[C@H]1N(C)C(=O)c1cc(OC)ccc12	.	.	.	.	-	.	.	.
CCOC(=O)[C@]12Cc3ccc(C)cc3[C@H]1N(C1CCCCC1)C(=O)c1cc(OC)ccc12	.	.	.	.	57.9	.	63.1	-
COc1ccc(C(c2nnnn2-c2ccc3c(c2)OCCO3)N2CCC3(CC2)C(=O)NCN3c2ccccc2)cc1 (stereo not given)	.	.	.	.	-	.	.	.
